Assay outcomes deposited in PubChem by National Center for Advancing Translational Sciences (NCATS).
This is a sample that favours compounds with a hit; in the whole collection about 17% have one here.
ClpP mod: qHTS Assay for Activators of ClpP; purified B. subtilis ClpP, FRET peptide cleavage, 20 min; Potency, µM (doses to about 57.5 µM), without a hit: at the highest dose activity change, negative = active; 340,000 compounds, 1.9% hits; active means well fitted falling curve with a large enough effect; inconclusive means small, poorly fitted or top-dose-only effect; inactive means no such curve, though single readings can be large or run the other way; further: the source files actives as falling curves though it sought activators and does not explain the sign; nearly all actives have a fitted effect of over 65% in size
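ClpP 10 microg/mL final, pH 8 Tris/KCl buffer with BSA, glycerol, Tween-20; compound pinned in; FRET-FV substrate; RT 20 min; Ex320/Em430; ΔFRET vs ADEP 5.8 microM, DMSO, no enzyme.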
TDP1 block: TDP1 (human) enzyme inhibition. Q9NUW8. recombinant TDP1, AlphaScreen DNA substrate cleavage. Potency, µM (top dose mostly 130 µM), for the others: top-dose activity change, negative = inhibition, most hits filed as inhibitors. 350,000 compounds, 0.28% hits; further: on the % scale 0 is the no-effect control and ±100 the full control effect; nearly all actives have a fitted effect of over 40% in size
Target sequence (Q9NUW8 whole entry, looked up): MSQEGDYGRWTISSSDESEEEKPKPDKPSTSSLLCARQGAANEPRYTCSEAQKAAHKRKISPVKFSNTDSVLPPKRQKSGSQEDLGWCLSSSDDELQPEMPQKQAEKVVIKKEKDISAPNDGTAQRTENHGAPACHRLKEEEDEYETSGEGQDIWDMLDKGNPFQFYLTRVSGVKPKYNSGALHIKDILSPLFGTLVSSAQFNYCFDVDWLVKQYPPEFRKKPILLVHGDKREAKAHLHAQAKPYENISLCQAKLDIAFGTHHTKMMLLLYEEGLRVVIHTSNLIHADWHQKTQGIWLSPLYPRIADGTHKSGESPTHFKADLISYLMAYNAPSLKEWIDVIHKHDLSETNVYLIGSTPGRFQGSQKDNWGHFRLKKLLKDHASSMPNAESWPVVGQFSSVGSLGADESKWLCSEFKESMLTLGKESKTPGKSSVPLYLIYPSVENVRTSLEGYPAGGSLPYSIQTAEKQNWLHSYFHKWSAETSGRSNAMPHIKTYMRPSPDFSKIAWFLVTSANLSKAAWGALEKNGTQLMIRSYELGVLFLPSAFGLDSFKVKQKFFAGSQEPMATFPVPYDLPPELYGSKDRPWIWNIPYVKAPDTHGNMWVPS
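Recombinant E. coli-expressed Tdp1 (1 nM) preincubated with compound 15 min at RT, then 5'-biotin/3'-phosphotyrosine-FITC DNA substrate (15 nM) added for 5 min. AlphaScreen beads (10 ug/ml) added, 10 min RT; tyrosine-FITC cleavage read as signal loss.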
DT40 TDP1 CPT: DT40-hTDP1 cell growth loss with CPT; 420,000 compounds, 12% hits; AID 686979; chicken DT40 Tdp1-/-;hTDP1 cells + 20 nM CPT, ATP luminescence, 48 h; Potency, µM (highest dose often 46.2 µM), without a hit: top-dose activity change, negative = growth inhibition, actives largely listed as inhibitors; further: on the % scale 0 is the no-effect control and ±100 the full control effect; nearly all actives have a fitted effect of over 55% in size
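Cell growth measured by CellTiter-Glo luminescence after a minimum 48 h, 37 C compound exposure with 20 nM CPT in Tdp1-knockout DT40 cells stably expressing hTDP1, seeded 400/well; qHTS titration format.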
DT40 TDP1 no CPT: qHTS for Inhibitors of human tyrosyl-DNA phosphodiesterase 1 (TDP1): qHTS in cells in absence of CPT; 420,000 compounds, 15% hits; Potency, µM (doses to about 46.2 µM), for inactives: at the top dose activity change, negative = growth inhibition, usual class: inhibitors; DT40 Tdp1-/- hTDP1 cells, no CPT, ATP luminescence, 48 h; further: on the % scale 0 is the no-effect control and ±100 the full control effect; nearly all actives have a fitted effect of over 55% in size
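Compound effects on proliferation are scored in DT40 Tdp1-/-;hTDP1 cells in the absence of CPT. ATP levels (CellTiter-Glo luminescence) are recorded after a ≥48 hr, 37 °C incubation.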
The depositor's hits bear a star; [ ] = remark or other dose. Unless noted, the call rests on the fitted dose curve; in most records, active means well fitted curve in the direction sought with a large enough effect; inconclusive means small, poorly fitted or top-dose-only effect, or another doubt; inactive means no such curve, though single readings can be large; an effect the other way counts as inactive or inconclusive. Potency means the concentration at half of the fitted maximal effect.

CN(C)c1ccc(/C=C/c2ccnc3ccccc23)c(F)c1 was read as ClpP mod 1%, DT40 TDP1 CPT inconclusive and DT40 TDP1 no CPT 13µM*.
For O=C(COC(=O)c1ccco1)c1ccc(Cl)cc1 the results were TDP1 block 7%, DT40 TDP1 CPT -90% and DT40 TDP1 no CPT 1.3µM*.
For c1cc2c(cc1C1=NNC(=NC3CC3)SC1)OCCO2 the results were ClpP mod -5%, TDP1 block 5%, DT40 TDP1 CPT 21µM* and DT40 TDP1 no CPT 16µM*.
For O=C(Nc1cnccc1C(F)(F)F)NC1CCCCC1 the results were TDP1 block 8%, DT40 TDP1 CPT 13% and DT40 TDP1 no CPT -19%.
Screening CCCCn1c(-c2ccc(OC(F)F)cc2)nc2c1c(=O)[nH]c(=O)n2CC(C)C returned TDP1 block -5%, DT40 TDP1 CPT 21µM* and DT40 TDP1 no CPT 23µM*.
`O=C(NCCOc1ccccc1)c1cc(C(=O)NCCOc2ccccc2)cc([N+](=O)[O-])c1` gave ClpP mod -3%, TDP1 block 5%, DT40 TDP1 CPT inconclusive and DT40 TDP1 no CPT 18µM*.
Screening Oc1cccc2c(NC(=S)Nc3ccc(OC(F)F)cc3)cccc12 returned TDP1 block 1%, DT40 TDP1 CPT -59% and DT40 TDP1 no CPT 18µM*.
OC(c1ccc(F)cc1)c1nc(-c2cnc3ccccc3c2)cs1 (stereo not given) was read as ClpP mod -20%, DT40 TDP1 CPT 18µM* and DT40 TDP1 no CPT inconclusive.
For C=C1C2CC[C@@]3(C)C(c4ccoc4)OC(=O)C[C@@]13OC1CC(=O)C(C)(C)C(CC(=O)OC)[C@]12C (stereo not given in full) the results were TDP1 block -8%[56.1 µM], DT40 TDP1 CPT 0% and DT40 TDP1 no CPT -12%.
Screening Cc1cc(C)cc(NC(=O)/C=C/c2ccc([N+](=O)[O-])s2)c1 returned ClpP mod -3%, TDP1 block 0%, DT40 TDP1 CPT inconclusive and DT40 TDP1 no CPT 1.2µM*.
COc1ccc2nc(SC(C(=O)c3ccccc3)c3ccccc3)nc(C)c2c1 (stereo not given) was read as TDP1 block -3%, DT40 TDP1 CPT 23µM* and DT40 TDP1 no CPT inconclusive.
For O=C(Nc1ccc2c(c1)OCO2)c1cc(-c2ccc(O)cc2)on1 the results were TDP1 block -2%, DT40 TDP1 CPT -24% and DT40 TDP1 no CPT -24%.
For O=C(CCSCc1ccc(Cl)cc1)N1CCN(c2ccccc2F)CC1 the results were ClpP mod 0%, TDP1 block 0%, DT40 TDP1 CPT -12% and DT40 TDP1 no CPT -5%.
Screening c1ccc2sc(Sc3ncnc4sccc34)nc2c1 returned TDP1 block 5%, DT40 TDP1 CPT 5.8µM* and DT40 TDP1 no CPT 2.9µM*.
Screening CC(=O)C1=CCC(c2cccs2)N(S(=O)(=O)c2ccc(C)cc2)C1 (stereo not given) returned ClpP mod -1%, DT40 TDP1 CPT inconclusive and DT40 TDP1 no CPT inconclusive.
Screening CCN(CC(=O)Nc1ccccc1C(F)(F)F)C(=O)c1ccccc1OCc1ccc(F)cc1 returned ClpP mod -1%, DT40 TDP1 CPT 16µM* and DT40 TDP1 no CPT 21µM*.
For Cc1ccc(Nc2ccc(C(F)(F)F)cc2[N+](=O)[O-])cc1 the results were ClpP mod 2%, TDP1 block 8%, DT40 TDP1 CPT -20% and DT40 TDP1 no CPT -12%.
Screening O=C(CN1CCN(c2ccccn2)CC1)Nc1ccc([N+](=O)[O-])cc1C(=O)Nc1ccccc1F returned ClpP mod -1%, TDP1 block 4%, DT40 TDP1 CPT 23µM* and DT40 TDP1 no CPT 7.3µM*.
Screening COC(=O)c1cc(S(=O)(=O)N(C)C2CCCCC2)cn1C returned ClpP mod 2%, TDP1 block 1%, DT40 TDP1 CPT -19% and DT40 TDP1 no CPT inconclusive.
O=S(=O)(c1cccc(-c2nc3n(n2)Cc2ccccc2-3)c1)N1CCCCC1 was read as ClpP mod 0%, TDP1 block 6%, DT40 TDP1 CPT inconclusive and DT40 TDP1 no CPT inconclusive.
For N#Cc1ccc(C(=O)OCC(=O)NC(=O)NCc2ccccc2)cc1 the results were ClpP mod 0%, TDP1 block 0%, DT40 TDP1 CPT 16% and DT40 TDP1 no CPT 5%.
Screening CC(Oc1cc2oc(=O)c3c(c2cc1Cl)CCC3)C(=O)NCCCn1ccnc1 (stereo not given) returned ClpP mod -8%, TDP1 block 4%, DT40 TDP1 CPT -20% and DT40 TDP1 no CPT -12%.
CCCCn1c(=O)cc(C)n(-c2ccccc2)c1=O was read as ClpP mod -1%, DT40 TDP1 CPT 0% and DT40 TDP1 no CPT 7%.
For CCOC(=O)Cn1c(=N)n(CCOc2ccc(Br)cc2)c2ccccc21 the results were TDP1 block 3%, DT40 TDP1 CPT 23µM* and DT40 TDP1 no CPT 16µM*.
`CCc1ccc(NC(=O)C2CCN(S(=O)(=O)c3cccc(-c4noc(C)n4)c3)CC2)cc1` gave ClpP mod 2%, TDP1 block 0%, DT40 TDP1 CPT 21µM* and DT40 TDP1 no CPT 15µM*.
For CC(=O)Nc1ccc(-c2ccnc3c2CC(C)(C(=O)NC(C)C)O3)cc1 (stereo not given) the results were ClpP mod 4%, DT40 TDP1 CPT -11% and DT40 TDP1 no CPT -21%.
`Cc1cccc(CSc2ncc(Cl)c(C(=O)Nc3nnc(C)s3)n2)c1` gave ClpP mod 0%, TDP1 block 7%, DT40 TDP1 CPT -15% and DT40 TDP1 no CPT -14%.
For CC(C)N(C(=O)[C@H]1CC(CC(=O)NCCCN(C)C)C(=O)N2CCc3c([nH]c4ccccc34)[C@]12C)C(C)C (stereo not given in full) the results were ClpP mod 1%, TDP1 block 2%, DT40 TDP1 CPT -22% and DT40 TDP1 no CPT -9%.
`CC(OC(=O)Cc1n[nH]c(=O)c2ccccc12)C(=O)Nc1cc(Cl)cc(Cl)c1` (stereo not given) gave TDP1 block -8%[0.505 µM], DT40 TDP1 CPT inconclusive and DT40 TDP1 no CPT 23µM*.
`COc1ccc(C2C3=C(N=C4SCC(=O)N42)c2ccccc2CC3)cc1OC` (stereo not given) gave ClpP mod -1%, TDP1 block 3%, DT40 TDP1 CPT 15µM* and DT40 TDP1 no CPT 15µM*.
CN(c1cccc(NC(=O)c2ccc(N(C)S(=O)(=O)c3ccccc3)cc2)c1)S(C)(=O)=O was read as ClpP mod 0%, TDP1 block -3%, DT40 TDP1 CPT 21µM* and DT40 TDP1 no CPT inconclusive.
Screening Cc1cc(S(=O)(=O)N2CCCCC2)ccc1OCC(=O)N1CCCC1 returned ClpP mod 1%, TDP1 block 4%, DT40 TDP1 CPT 2% and DT40 TDP1 no CPT -15%.
Screening Cc1c(CN2CCCC(CO)(Cc3cccc(Cl)c3)C2)cnn1C (stereo not given) returned ClpP mod 1%, TDP1 block 7%, DT40 TDP1 CPT -22% and DT40 TDP1 no CPT 12%.
